Assay results reported in the supplement of paper PMC11732987, “Enantioselective OTUD7B fragment discovery through chemoproteomics screening and high-throughput optimisation” (Communications Chemistry, 2025).

Tests used:
Assay in all cases: log2 ratio of Biotin-Ahx-Ub-VS probe labelling (fragment/DMSO); higher = less target engagement (more negative = stronger competition), active = hit call of the paper (q ≤ 0.05, log2 ratio ≤ -1)
Details in all cases: compound concentration: 200 uM; treatment time: 3 h
OTUD6B = molecular target: T1, OTUD6B (UniProt Q8N6M0)
T1 sequence (whole entry): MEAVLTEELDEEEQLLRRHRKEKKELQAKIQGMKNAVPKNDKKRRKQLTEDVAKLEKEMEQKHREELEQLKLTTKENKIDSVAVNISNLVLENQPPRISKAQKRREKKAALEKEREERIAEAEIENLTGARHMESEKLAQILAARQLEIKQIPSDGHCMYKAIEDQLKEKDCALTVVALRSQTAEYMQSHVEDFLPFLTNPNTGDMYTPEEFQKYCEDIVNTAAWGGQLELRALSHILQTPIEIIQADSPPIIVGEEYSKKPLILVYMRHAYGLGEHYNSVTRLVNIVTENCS
Procedure, shortened: (§1)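 Labelled DUBs from HEK293T lysate were NeutrAvidin-enriched, digested with LysC and trypsin, and run by diaPASEF LC-MS/MS. Before that, each 495 µg sample in Tris/CHAPS/IGEPAL buffer with protease inhibitors was treated in triplicate with fragment at 200 µM or vehicle for 3 h, then with Biotin-Ahx-Ub-VS at 0.5 µM final for 1 h. Values are average log2 ratios of fragment over vehicle by unpaired t-test, based on global-median-normalised Spectronaut label-free quantities from proteins with ≥2 unique peptides.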

OTUD7B = molecular target: T2, OTUD7B (UniProt Q6GQQ9)
T2 sequence (whole entry): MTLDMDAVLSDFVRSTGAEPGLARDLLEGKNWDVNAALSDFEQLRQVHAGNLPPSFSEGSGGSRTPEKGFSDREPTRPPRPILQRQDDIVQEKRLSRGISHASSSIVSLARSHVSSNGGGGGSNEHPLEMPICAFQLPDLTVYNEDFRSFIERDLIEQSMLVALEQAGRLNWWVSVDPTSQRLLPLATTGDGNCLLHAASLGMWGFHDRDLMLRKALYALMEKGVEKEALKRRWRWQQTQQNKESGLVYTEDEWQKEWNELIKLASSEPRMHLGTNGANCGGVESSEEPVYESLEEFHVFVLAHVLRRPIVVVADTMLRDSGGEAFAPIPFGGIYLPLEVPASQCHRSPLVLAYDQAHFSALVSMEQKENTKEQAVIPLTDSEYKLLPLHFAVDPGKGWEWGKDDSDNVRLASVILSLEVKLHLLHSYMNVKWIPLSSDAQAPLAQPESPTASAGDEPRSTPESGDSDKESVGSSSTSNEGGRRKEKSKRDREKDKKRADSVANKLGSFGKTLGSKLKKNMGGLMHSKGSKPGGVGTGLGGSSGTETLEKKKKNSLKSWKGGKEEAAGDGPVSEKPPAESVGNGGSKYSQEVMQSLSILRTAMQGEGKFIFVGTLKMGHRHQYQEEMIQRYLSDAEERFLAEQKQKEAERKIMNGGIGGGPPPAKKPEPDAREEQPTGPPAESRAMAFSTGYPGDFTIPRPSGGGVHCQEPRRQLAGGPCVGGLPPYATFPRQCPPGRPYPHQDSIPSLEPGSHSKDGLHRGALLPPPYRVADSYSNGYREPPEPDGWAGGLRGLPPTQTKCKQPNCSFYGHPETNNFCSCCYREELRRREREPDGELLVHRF
Procedure, shortened: as §1

PRPF8 = PRPF8 (UniProt Q6P2Q9)
Procedure, shortened: as §1

PSMD7 = molecular target: T3, PSMD7 (UniProt P51665)
T3 sequence (whole entry): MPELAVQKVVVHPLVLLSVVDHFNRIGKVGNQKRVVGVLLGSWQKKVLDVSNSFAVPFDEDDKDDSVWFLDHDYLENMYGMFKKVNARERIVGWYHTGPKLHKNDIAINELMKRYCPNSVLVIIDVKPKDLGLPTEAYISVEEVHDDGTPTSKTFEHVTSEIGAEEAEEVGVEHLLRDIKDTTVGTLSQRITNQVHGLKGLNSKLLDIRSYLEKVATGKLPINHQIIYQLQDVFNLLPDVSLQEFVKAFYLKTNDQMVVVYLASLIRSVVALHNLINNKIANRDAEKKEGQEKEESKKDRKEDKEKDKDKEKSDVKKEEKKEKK
Procedure, shortened: as §1

UCHL1 = UCHL1 (UniProt P09936)
Procedure, shortened: as §1

UCHL3 = molecular target: T4, UCHL3 (UniProt P15374)
T4 sequence (whole entry): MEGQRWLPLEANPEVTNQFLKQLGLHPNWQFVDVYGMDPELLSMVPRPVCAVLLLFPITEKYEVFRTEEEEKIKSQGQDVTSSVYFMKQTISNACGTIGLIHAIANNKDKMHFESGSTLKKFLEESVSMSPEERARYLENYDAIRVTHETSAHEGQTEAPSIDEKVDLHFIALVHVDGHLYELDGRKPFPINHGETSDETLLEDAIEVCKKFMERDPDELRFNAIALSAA
Procedure, shortened: as §1

UCHL5 = molecular target: T5, UCHL5 (UniProt Q9Y5K5)
T5 sequence (whole entry): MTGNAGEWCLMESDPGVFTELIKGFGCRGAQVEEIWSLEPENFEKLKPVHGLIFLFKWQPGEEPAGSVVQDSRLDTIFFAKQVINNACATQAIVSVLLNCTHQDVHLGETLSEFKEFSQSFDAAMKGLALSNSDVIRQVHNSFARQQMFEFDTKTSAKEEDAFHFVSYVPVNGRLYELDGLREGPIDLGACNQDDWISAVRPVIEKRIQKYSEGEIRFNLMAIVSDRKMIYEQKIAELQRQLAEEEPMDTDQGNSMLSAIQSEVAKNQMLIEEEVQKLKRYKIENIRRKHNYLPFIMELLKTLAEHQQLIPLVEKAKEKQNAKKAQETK
Procedure, shortened: as §1

USP10 = USP10 (UniProt Q14694)
Procedure, shortened: as §1

USP15 = molecular target: T6, USP15 (UniProt Q9Y4E8)
T6 sequence (whole entry): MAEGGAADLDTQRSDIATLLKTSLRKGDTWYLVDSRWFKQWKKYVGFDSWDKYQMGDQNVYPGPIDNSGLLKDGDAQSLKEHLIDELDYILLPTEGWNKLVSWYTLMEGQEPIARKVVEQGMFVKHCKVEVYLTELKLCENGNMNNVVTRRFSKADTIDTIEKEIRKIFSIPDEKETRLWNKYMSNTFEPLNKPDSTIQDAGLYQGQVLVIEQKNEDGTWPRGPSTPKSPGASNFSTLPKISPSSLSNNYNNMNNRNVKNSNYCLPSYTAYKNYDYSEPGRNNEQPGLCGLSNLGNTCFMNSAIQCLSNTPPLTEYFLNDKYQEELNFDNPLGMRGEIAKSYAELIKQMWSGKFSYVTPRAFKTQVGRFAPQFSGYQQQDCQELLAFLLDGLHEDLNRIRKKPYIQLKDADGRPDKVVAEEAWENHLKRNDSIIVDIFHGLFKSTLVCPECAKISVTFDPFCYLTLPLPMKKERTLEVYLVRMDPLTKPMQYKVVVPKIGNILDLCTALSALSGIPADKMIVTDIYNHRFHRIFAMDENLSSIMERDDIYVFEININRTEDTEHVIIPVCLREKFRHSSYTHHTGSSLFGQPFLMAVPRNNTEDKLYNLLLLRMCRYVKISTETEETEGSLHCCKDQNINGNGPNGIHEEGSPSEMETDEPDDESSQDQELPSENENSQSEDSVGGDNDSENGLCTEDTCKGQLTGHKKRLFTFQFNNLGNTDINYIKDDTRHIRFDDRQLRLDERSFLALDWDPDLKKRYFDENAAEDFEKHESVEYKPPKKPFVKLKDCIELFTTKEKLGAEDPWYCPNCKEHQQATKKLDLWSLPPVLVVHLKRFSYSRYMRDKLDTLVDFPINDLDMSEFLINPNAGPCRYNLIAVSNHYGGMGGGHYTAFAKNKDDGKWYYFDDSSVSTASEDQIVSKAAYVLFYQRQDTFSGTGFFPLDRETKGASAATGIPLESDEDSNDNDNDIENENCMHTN
Procedure, shortened: as §1

Measured: log2 ratio of Biotin-Ahx-Ub-VS probe labelling

Chain of UCHL1 (P09936 whole entry, looked up): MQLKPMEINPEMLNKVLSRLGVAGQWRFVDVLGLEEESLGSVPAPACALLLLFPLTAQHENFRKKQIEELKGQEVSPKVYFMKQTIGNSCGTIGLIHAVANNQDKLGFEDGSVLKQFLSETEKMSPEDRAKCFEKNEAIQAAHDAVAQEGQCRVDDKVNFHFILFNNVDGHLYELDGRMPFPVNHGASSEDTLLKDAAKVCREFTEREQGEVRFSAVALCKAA
Chain of USP10 (Q14694 whole entry): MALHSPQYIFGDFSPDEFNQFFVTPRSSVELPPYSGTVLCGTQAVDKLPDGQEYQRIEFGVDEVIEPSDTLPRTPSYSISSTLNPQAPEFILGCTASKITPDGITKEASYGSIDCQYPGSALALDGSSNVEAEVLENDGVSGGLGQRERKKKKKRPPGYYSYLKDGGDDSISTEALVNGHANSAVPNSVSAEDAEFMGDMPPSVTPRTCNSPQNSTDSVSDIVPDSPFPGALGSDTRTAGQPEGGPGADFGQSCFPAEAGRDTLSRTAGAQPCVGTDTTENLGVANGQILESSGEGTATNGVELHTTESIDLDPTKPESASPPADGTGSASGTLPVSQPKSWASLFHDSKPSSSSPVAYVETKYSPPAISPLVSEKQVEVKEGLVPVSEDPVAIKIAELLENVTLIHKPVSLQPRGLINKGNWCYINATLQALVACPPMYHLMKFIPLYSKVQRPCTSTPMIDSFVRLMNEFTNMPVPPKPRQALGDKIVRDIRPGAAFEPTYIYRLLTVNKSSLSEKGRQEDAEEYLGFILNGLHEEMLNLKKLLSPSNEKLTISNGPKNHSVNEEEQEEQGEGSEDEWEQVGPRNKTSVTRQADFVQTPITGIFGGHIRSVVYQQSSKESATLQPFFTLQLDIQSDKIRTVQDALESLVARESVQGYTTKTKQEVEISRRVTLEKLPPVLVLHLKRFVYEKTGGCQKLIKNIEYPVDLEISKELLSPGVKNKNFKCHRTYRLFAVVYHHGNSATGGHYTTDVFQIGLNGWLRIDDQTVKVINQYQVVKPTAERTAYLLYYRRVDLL

Cl.O=C(CCl)N1CC(c2ccc(Br)cn2)C1
active: OTUD7B -1.18 | UCHL1 -1.41
inactive: OTUD6B -0.116 | PRPF8 0.0941 | PSMD7 -0.394 | UCHL3 -0.211 | UCHL5 -0.254 | USP10 -0.0353 | USP15 -0.409
